This is part of a sample that, as a whole, favours compounds with a hit. Of some 83,000 tested, about 20% had one in any assay.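 Single-concentration screen, 48 h exposure, 96-well plates. Endpoint: percent growth. Below 10 = active.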 A number with no mark means an inactive call. Calls of active or inactive are those of the source.
Tests used:
Experiment in all cases: NCI-60 one-dose screen, 48 h (100 = growth as untreated, 0 = no growth, -100 = all killed)
Conditions in all cases: 10 µM unless noted
NCI-H23 lung = test system: NCI-H23 lung
NCI-H226 lung = test system: NCI-H226 lung
NCI-H322M lung = test system: NCI-H322M lung
HOP-62 NSCLC = test system: HOP-62 NSCLC
NCI-H460 lung = test system: NCI-H460 lung
HOP-92 NSCLC = test system: HOP-92 NSCLC
NCI-H522 lung = test system: NCI-H522 lung
A549/ATCC NSCLC = test system: A549/ATCC NSCLC
786-0 renal = test system: 786-0 renal
COLO 205 colon = test system: COLO 205 colon
DU-145 prostate = test system: DU-145 prostate
K-562 leukemia = test system: K-562 leukemia
MALME-3M melanoma = test system: MALME-3M melanoma
MDA-MB-231 breast = test system: MDA-MB-231 breast
RXF 393 renal = test system: RXF 393 renal
SF-268 CNS = test system: SF-268 CNS
SF-295 CNS = test system: SF-295 CNS
SF-539 CNS = test system: SF-539 CNS
M14 melanoma = test system: M14 melanoma

Row | Structure (SMILES) | growth (NCI-H23 lung) | growth (NCI-H226 lung) | growth (NCI-H322M lung) | growth (HOP-62 NSCLC) | growth (NCI-H460 lung) | growth (HOP-92 NSCLC) | growth (NCI-H522 lung) | growth (A549/ATCC NSCLC) | growth (786-0 renal) | growth (COLO 205 colon) | growth (DU-145 prostate) | growth (K-562 leukemia) | growth (MALME-3M melanoma) | growth (MDA-MB-231 breast) | growth (RXF 393 renal) | growth (SF-268 CNS) | growth (SF-295 CNS) | growth (SF-539 CNS) | growth (M14 melanoma)
1 | O=C1CCCCN1CCCCC#Cc1ccccc1C#Cc1ccccn1 | 101% | 92% | 85.7% | 101% | 115% | 73.2% | 112% | 112% | 102% | 103% | 109% | 93.6% | 100% | 102% | 56.6% | 107% | 109% | 103% | 112%
2 | COc1ccc(N=C2NN=C(c3ccc(F)cc3)CS2)cc1OC | 104% | 78.5% | 96.4% | 96.3% | 107% | 72.8% | 89% | 92.4% | 88% | 98.7% | 103% | 107% | 104% | 91.6% | 78.3% | 116% | 90.8% | 102% | 105%
3 | O=C(Nc1ccc(I)cc1)c1cccc([N+](=O)[O-])c1O | -6.76% (active) | 20.5% | 20.9% | 23.5% | 17.5% | -4.99% (active) | 1.75% (active) | 14.5% | 16.6% | 7.78% (active) | 32.5% | 14.7% | -4.07% (active) | 16.8% | 31.1% | 24.1% | 4.77% (active) | 14.8% | 15.7%
4 | O=C1NCC(c2cc3ccccc3[nH]c2=O)Nc2ccccc21 (stereo unspecified) | 97.4% | 98.4% | 100% | 90.6% | 105% | 104% | 88.6% | 92.4% | 100% | 107% | 111% | 90.2% | 96.8% | 97.9% | 90.7% | 99.9% | 106% | 96.5% | 101%
